# Cy5 interf NS3h = enhances or quenches Cy5 fluorescence in NS3h assay; fluorescence interference ratio at 100 µM; 16,000 compounds, 6% hits; Cy5-dT15 DNA with NS3h, fluorescence interference; actives lie on both sides; signal over control mean, under 1 quenches; AID 720488;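 active means compound fluorescence over control fluorescence at most 0.8, a quencher, or at least a set upper limit, an enhancer; inactive means ratio between 0.8 and the set upper limit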
# HCV NS3h FP = blocks HCV NS3 helicase binding to DNA. NS3h Cy5-dT15 DNA binding, fluorescence polarization. inhibition, % at 100 µM. 16,000 compounds, 1.6% hits. AID 687043;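 active means inhibition above the average over every tested compound plus 3 SD, cut at about 40% in these data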
# An asterisk follows results filed as active. Sampled rows, rich in hits. Any-hit rate of the full collection: about 7.6%.
SMILES,Cy5 interf NS3h,HCV NS3h FP
Cc1ccc(S(=O)(=O)Nc2ccc(S(=O)(=O)NC(=O)C(C)C)cc2)cc1,1.03,-5.5
COc1ccc(C(=O)NCC23C=CC(O2)C2C(=O)N(c4ccccc4C)C(=O)C23)cc1 (stereo not drawn),1.04,-0.7
O=C(Nc1ccc(NC(=O)c2cc([N+](=O)[O-])ccc2Cl)cc1)c1ccc(Br)cc1,0.536*,18.0
O=C(NCc1ccccc1Cl)/C(=C\c1ccc([N+](=O)[O-])o1)NC(=O)c1ccccc1,0.976,8.9
O=C1NC(=S)N/C1=C\c1ccccc1OCc1ccc([N+](=O)[O-])cc1,0.67*,-5.3
CCOc1cc(C(=O)Nc2ccc(F)cc2)cc(OCC)c1OCC,0.705*,16.8
CCOc1cc(C2C(=C(O)c3ccc(C)cc3)C(=O)C(=O)N2c2nncs2)ccc1O (stereo not drawn),0.937,3.3
C=CCOc1ccc(Cl)cc1/C=C1/SC(=S)NC1=O,1.24*,11.9
CCc1ccc(NC(=O)c2cc([N+](=O)[O-])ccc2Cl)cc1,1.04,3.4
CC1(c2ccc([N+](=O)[O-])cc2)CC1(Br)Br (stereo not drawn),1.05,5.0
CCOC(=O)c1sc(NC(=O)c2cncc(Br)c2)nc1C,1.06,-15.0
O=C(Cc1ccc(F)cc1)NCc1ccccc1,0.59*,3.1
COc1cc(/C=N\N2C(=O)CSC2=S)ccc1OCCOc1cc(C)ccc1C(C)C,1.2*,6.3
CCn1nnnc1-c1ccc(OC)c(S(=O)(=O)Nc2ccc(Cl)cc2)c1,0.946,10.6
COc1cc(Br)c(/C=N\NS(=O)(=O)c2ccc(C)cc2)cc1OC,0.998,-2.9
CC(C)(C)CC(C)(C)NC(=O)CSc1nc2ccccc2o1,0.912,6.1
Cc1oc2cc(OCC(=O)OCc3ccccc3)ccc2c(=O)c1-c1nc2ccccc2s1,0.98,10.2
O=C(NCc1ccc(F)cc1)c1ccccc1I,1,9.6
COc1ccc2ccccc2c1C1NC(=S)NC(C)=C1C(=O)Nc1cc(Cl)ccc1C (stereo not drawn),1,3.7
O=C(/C=C/c1cn(-c2ccccc2)nc1-c1cccs1)c1cccs1,1.01,0.3
S=C(NCCOCCOCCNC(=S)Nc1ccccc1)Nc1ccccc1,1.07,2.8
CCOc1ccc(-c2nnc(NC(=O)Nc3ccccc3)s2)cc1,0.738*,12.3
COc1ccc(NC(=O)CSc2ccccn2)cc1,0.998,-13.7
O=C(Nc1ccc(F)c([N+](=O)[O-])c1)C(c1ccccc1)c1ccccc1,1.02,8.5
O=C(Nc1cccc(-c2csc(-c3ccccc3)n2)c1)c1cc2ccccc2oc1=O,1.11,-0.7
SMILES,Cy5 interf NS3h,HCV NS3h FP
COc1cccc(C(=O)Nc2ccc(I)cc2C)c1,0.992,4.6
CCOC(=O)CC(O)(c1ccccc1)C(F)(F)C(F)F (stereo not drawn),0.749*,7.7
CCOC(=O)c1c(C)[nH]c(C=C2C(=O)C=Cc3ccccc32)c1O,0.425*,-8.5
CCOC(=O)C1=C(C)N=c2s/c(=C\c3ccc([N+](=O)[O-])o3)c(=O)n2C1c1ccc(OCC)cc1 (stereo not drawn),0.865,-6.5
COc1ccc(NC(=O)CN(c2ccc(F)cc2)S(=O)(=O)c2ccccc2)cc1OC,1.03,8.2
COc1cc(C=C2C(=O)NC(=S)NC2=O)ccc1OCc1ccc(Cl)cc1,0.678*,17.7
CC(=O)N1CCN=C1Nc1c(Cl)cccc1Cl,0.603*,11.5
Cc1ccc(/C=N\N=C2\NC(=O)C(C)S2)cc1 (stereo not drawn),1.1,4.5
Cc1ccc(C(=O)N/C(=C\c2cccc([N+](=O)[O-])c2)C(=O)Nc2ccc(C)cc2C)cc1,1.29*,6.3
O=C(O)CCC(=O)Nc1cc(NC(=O)CCC(=O)O)cc(C(=O)O)c1,1.03,14.3
COC(=O)CNC(=O)c1cccc([N+](=O)[O-])c1,1.09,2.5
Cc1c(Br)c(C(F)(F)F)nn1CC(=O)Nc1cc(C(F)(F)F)ccc1Cl,1.04,0.0
Cc1ccc(C(=O)N/C(=C/c2ccc(-c3ccc(Cl)cc3)o2)C(=O)NC(C)C)cc1,1,8.8
Cc1cc(Br)c2c(c1)c(N=NC(N)=O)c(O)n2C,0.987,2.2
Cc1ccc2nc(/C(C#N)=C/c3ccc(-c4ccc(Cl)cc4)o3)[nH]c2c1,0.771*,-50.7
O=C(/C=C/c1ccccc1)NC(=S)Nc1ccc2ccccc2c1,1.08,5.3
O=C(Nc1ccc(Br)cc1)C1CCCN1C(=O)OCc1ccccc1 (stereo not drawn),0.948,12.5
O=C1Nc2ccccc2C1(O)C/C(=N\O)c1ccc(Cl)cc1 (stereo not drawn),0.984,1.8
O=C(O)/C=C\C(=O)Nc1ccccc1SC(F)(F)F,0.986,-19.1
C=C(C)Cn1c(-c2ccccc2OC)n[nH]c1=S,1,-1.7
Cc1ccsc1/C=C1\SC(=S)N(C(C)C)C1=O,0.987,4.8
CCOc1cc(C=C2C(=O)NC(=O)NC2=O)ccc1OCCOc1ccccc1C,1.04,7.3
O=C1C(c2nc3ccccc3s2)=C(O)c2ccccc21,1.12,-3.6
O=C(NCCCN1CCOCC1)c1nn2c(c1Br)NC(c1cccs1)CC2C(F)(F)F (stereo not drawn),0.713*,12.4
COc1ccc(NC(=O)/C(C#N)=C/c2ccc(Cl)c(Cl)c2)cc1,1.05,15.4
SMILES,Cy5 interf NS3h,HCV NS3h FP
COc1ccc(C2N(c3ccccc3)CCN2c2ccccc2)cc1O,0.753*,10.6
O=C(CSCC(=O)Nc1ccc([N+](=O)[O-])cc1)Nc1ccccc1,0.623*,5.9
CCOC(=O)Cc1cc(-c2ccccc2)nc2ccc3ccccc3c12,1.02,2.5
COc1ccccc1C1C(=C(O)c2ccccc2)C(=O)C(=O)N1c1cccc([N+](=O)[O-])c1 (stereo not drawn),0.993,9.9
C/C(=N/N=C1\NC(=O)C(CC(=O)Nc2ccc(Cl)cc2Cl)S1)c1ccc(Cl)cc1 (stereo not drawn),1.19,-28.6
Nc1ccc(NC(=O)c2ccc(Cl)cc2Cl)c(Cl)c1,0.629*,4.0
COc1ccc(OC)c(NC(=O)CN(c2ccccc2)S(=O)(=O)c2ccccc2[N+](=O)[O-])c1,0.753*,12.3
O=C(Cc1ccc(F)cc1)NCC1CCCO1 (stereo not drawn),0.75*,4.0
COC(=O)CN1C(=O)C(=Cc2ccc(Br)cc2)SC1=S,1.02,12.2
COC(=O)C(CC(C(=O)OC)C(=O)OC)C(=O)OC,1.02,-1.6
O=[N+]([O-])c1ccc(C=Nc2ccc(Cl)c([N+](=O)[O-])c2)s1,0.947,-3.4
COCC(=O)Nc1nc2ccccc2s1,0.671*,-1.5
O=C(NCc1ccco1)C(=O)Nc1cccc(C(F)(F)F)c1,1.15,5.4
CCOC(=O)c1cccc(NC(=O)c2ccco2)c1,0.683*,15.9
COc1ccc2nc(SCC(=O)Nc3ccc(/C=C/c4ccccc4)cc3)[nH]c2c1,1.05,-15.3
Cc1sc2ncn(/N=C\C=C3/N(C)c4ccccc4C3(C)C)c(=O)c2c1C,1.05,9.1
O=C(O)c1ccc(C(=O)NCc2ccccc2)c(C(=O)O)c1,0.996,-8.1
CCOc1ccccc1NC(=O)CN(c1cccc([N+](=O)[O-])c1)S(=O)(=O)c1ccccc1,0.835,15.9
CCOc1cc(/C=C2\C=C(c3ccc(OC)cc3)OC2=O)ccc1OC(C)=O,1.1,7.8
CCCCNC(=O)/C(=C/c1ccc(C)o1)NC(=O)c1ccccc1,0.66*,16.8
Cc1ccc(CNC(=O)c2ccc(Cl)c([N+](=O)[O-])c2)cc1,0.939,5.6
O=C(COc1ccc(Br)cc1)Nc1cccc([N+](=O)[O-])c1,0.949,-6.1
COc1ccc(N(CC(=O)Nc2ccc(Cl)cc2C)S(=O)(=O)c2ccc(C)c([N+](=O)[O-])c2)cc1,0.676*,19.5
O=C1NC(=Nc2ccc(Br)cc2)S/C1=C\c1ccc(O)cc1,1,-3.7

# From PubChem BioAssay
